A number with no mark means an inactive call. How the calls were made is not given here.

Consider 23 compounds from PubChem BioAssay.

For this experiment, the target named is Pantothenate synthetase (Mycobacterium tuberculosis (strain ATCC 25618 / H37Rv)) (UniProt P9WIL5). Kind of experiment: Coupled enzyme confirmation of inhibitors against recombinant Mtb PanC (AID 375).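 Further: 0% = full reaction with vehicle and 100% = no enzyme background.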 The settings on record: coupled enzyme assay; at 10 µM, active compounds read high.
Sequence of Pantothenate synthetase (Mycobacterium tuberculosis (strain ATCC 25618 / H37Rv)) (P9WIL5 whole entry, looked up): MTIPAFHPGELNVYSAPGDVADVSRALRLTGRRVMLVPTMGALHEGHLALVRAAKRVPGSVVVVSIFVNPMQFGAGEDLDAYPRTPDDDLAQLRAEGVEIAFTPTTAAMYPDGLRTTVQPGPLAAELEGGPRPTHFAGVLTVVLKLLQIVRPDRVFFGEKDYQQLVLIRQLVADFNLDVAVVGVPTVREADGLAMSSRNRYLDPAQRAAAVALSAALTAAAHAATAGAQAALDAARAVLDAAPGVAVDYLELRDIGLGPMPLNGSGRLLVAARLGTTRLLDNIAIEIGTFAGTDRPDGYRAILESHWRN
As usually defined, the inhibition is the share of the control response that was lost under treatment. In the case of `O=c1c2c(nc3nc(CCc4ccccc4)[nH]n13)CCC2`, the inhibition is 9%. With `O=C(NCCC1=CCCCC1)N[C@@H](Cc1ccccc1)C(=O)O`, the inhibition was 6%.

As for `COc1ccc(Cn2nnnc2C(c2cccnc2)N2CCN(c3ccc(O)cc3)CC2)cc1` (stereo not drawn), the inhibition is 0%. Then `CC1CCN(C(=O)c2cc(-c3ccc(Cl)c(Cl)c3)on2)CC1`, with 3%. Consider `O=C(CN1C(=O)c2ccccc2C1=O)NCC1COc2ccccc2O1` (stereo not drawn), for which the inhibition was 0%.

For `CCCCOc1ccccc1C(=O)NCCCC(=O)O`, the inhibition was 0%. Consider `COc1ccccc1NC1=C(C)C(=O)CC1`, for which the inhibition was 0%. For `Cc1nc2ccccc2cc1C(=O)NCc1ccco1`, the inhibition is 0%. As for `CCc1c(C(=O)Nc2cc(C)ccc2OC)[nH]c(C)c1C(C)=O`, the inhibition was 0%. Then `COc1ccc2c(c1)OC(O)(C(F)F)CC2=O` (stereo not drawn), with 0%.

`CC1CCCCC1NC(=O)c1nn(C)c(=O)c2ccccc12` (stereo not drawn): the inhibition is 0%. As to `C/C(NC1CCCC1)=C(/C#N)C(N)=O`, the inhibition was 9%. Then `O=c1[nH]c(/C(=N\O)c2ccccc2)no1`, with 0%; and `CCCOc1ccccc1NC(=O)c1c(-c2ccccc2)noc1C`, with 1%; and `CCOc1ccc(C(=O)Nc2ccc(N3CCN(C)CC3)cc2)cc1Br`, with 0%. Then `CCCCNC(=O)c1nnn(-c2ccccc2)c1N`, with 0%. As for `CSc1ccc(-c2cc(=O)c3ccccc3o2)cc1`, the inhibition was 5%.

With `Nc1nc2n(n1)C(c1cccc(Cl)c1)CC(c1ccc(F)cc1)N2` (stereo not drawn), the inhibition was 0%.

With `O=C(O)c1ccc(NC(=O)c2cccs2)cc1`, the inhibition is 0%.

On to `Cn1c(=O)c2c(-c3ccncc3)c3c(nc2n(C)c1=O)-c1ccccc1C3=O`, for which the inhibition was 0%. Turning to `O=C(NCCc1cccc(Cl)c1)c1cccnc1`, the inhibition was 12%.

Regarding `O=C(Nc1cnccn1)c1cccs1`, the inhibition was 0%. Then `COc1ccc(N(CC(=O)N2CCCCC2)S(=O)(=O)c2ccccc2)c(OC)c1`, with 0%.
